Results: PubChem BioAssay (NCI)
The panel holds about 83,000 compounds, 20% with a hit somewhere; the sample as a whole holds those more often.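 The endpoint reported here, percent growth, reads 100 for growth as untreated, 0 for no net growth and -100 for all cells dead.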 A number with no mark means an inactive call. Activity calls are given as the source filed them.

The molecules below were run on IGROV1 ovarian (assay: NCI-60 one-dose screen, 48 h (100 = growth as untreated, 0 = no growth, -100 = all killed)). Settings: 10 µM unless noted.
Method: Growth inhibition of the IGROV1 human tumor cell line is measured as a screen for anti-cancer activity. Cells are grown in 96 well plates and exposed to the test compound for 48 hours. Compounds are tested at a single concentration, which is 10^-5 M for most compounds. The reported endpoint is percent growth (GI% or GIPRCNT), where numbers from 0 - 100% represent growth inhibition, and numbers from -100% - 0 represent cell death. For example, a value of 40 represents 60% growth inhibition. A value of 0 means no net growth occurred over the course of the experiment. A value of -40 indicates 40% of cells at the beginning of the experiment died by the end of the experiment. A value of -100 means all cells are dead at the end of the experiment.
NCI-60 Human Tumor Cell Lines Screen was performed using the standard one-dose NCI protocol, which is described in more detail at https://dtp.cancer.gov/discovery_development/nci-60/default.htm.
Compounds with GIPRCNT values below 10 were considered active. Activity score was based on GIPRCNT using the following formula: […]
Score is 0 for GIPRCNT values of 100 or above, 50 for GIPRCNT values of 0, and 100 for GIPRCNT values of -100.
Work on `C=C(C)[C@@H]1CC[C@]2(C(=O)NCCCCCN(CCC#N)CCC#N)CC[C@]3(C)[C@H](CC[C@@H]4[C@@]5(C)CCC(=O)C(C)(C)[C@@H]5CC[C@]43C)[C@@H]12` yielded a growth of 97.6%. In the case of `CC(=O)c1cc(C(=O)N2c3ccccc3Sc3ccccc32)n2ccc3ccccc3c12`, the growth is reported as 49.9%. Work on `CNC(=O)c1cc(-n2ccc3cc(NC(=O)Nc4ccc(N5CCOCC5)c(C(F)(F)F)c4)ccc32)ccn1` yielded a growth of 32.3%. Molecule `CCCCc1nc(/C=N/Nc2nc(Nc3ccccc3)nc(Nc3ccc(S(N)(=O)=O)cc3)n2)c(Cl)[nH]1` has a growth of 98.4%. `NC(=O)c1cccc(-n2ccc3cc(NC(=O)Nc4ccc(N5CCOCC5)c(C(F)(F)F)c4)ccc32)n1` showed a growth of 13.8%. `COc1cc(OC)c(S(N)(=O)=O)cc1C(C)=O` was tested, and the growth was 112%. `NS(=O)(=O)c1ccc(-n2cc(CN3CCNCC3)nn2)cc1` gave a growth of 112%. `COc1cc2c(cc1OC)C(Sc1ccc(C)cc1)c1c(nc(N)c(C#N)c1N)O2` (stereo not given) was tested, and the growth was -72.8% (active). Work on `ClC(Cl)c1nc(-c2ccco2)n2nc(-c3ccccc3)cc2n1` yielded a growth of 76.9%. In the case of `COc1cc2c(cc1OC)C(Sc1ccc(F)cc1)c1c(nc(N)c(C#N)c1N)O2` (stereo not given), the growth is reported as -85.7% (active). Molecule `COc1cc(/C=C2\C(=O)Nc3cc(Cl)ccc32)ccc1OCc1ccc(F)cc1` has a growth of 72.7%. `CCOC(=O)C(=O)/C(=C\c1ccc(Cl)cc1)C(=O)N1C(=S)NC(=O)C1CC(C)C` (stereo not given) gave a growth of 95.2%. Work on `N/C(=N\C(N)=N\c1nc2ccccc2s1)c1ccncc1Cl` yielded a growth of 34.2%. `COc1c(N2CC3CCCNC3C2)c(F)cc2c(=O)c(C(=O)N/N=C/c3ccc(F)cc3)cn(C3CC3)c12` (stereo not given) gave a growth of 97.9%. Work on `C=CCOc1cccc(/C=C2\SC(=S)N(C3CC(=O)N(c4ccc(Br)cc4)C3=O)C2=O)c1` (stereo not given) yielded a growth of 103%. In the case of `Cc1c(Cl)cccc1S(=O)(=O)Nc1ccc2c(c1)C(=O)N(C1CCC(=O)NC1=O)C2=O` (stereo not given), the growth is reported as 64.1%. For `COc1ccccc1-n1cc(C#N)c(N)c1C(=O)c1ccc(Cl)cc1`, the growth was 78%. Work on `CCn1c(SCC(=O)Nc2cccc(C(=O)/C=C/c3ccccc3Cl)c2)nc2ccccc2c1=O` yielded a growth of 65.7%. Molecule `O=S(=O)(NC1c2ccccc2C[C@H]1O)c1ccc(Cl)cc1Cl` (stereo not given in full) has a growth of 99.2%. Work on `C#C[C@]1(O)CC[C@H]2[C@@H]3CC=C4c5sc(-c6ccc(C)cc6)nc5CC[C@]4(C)[C@H]3CC[C@@]21C` yielded a growth of 49.3%. Molecule `NS(=O)(=O)c1ccc(-n2cc(CN3CCCCC3)nn2)cc1` has a growth of 104%. `Oc1ccc(CSc2nnc(-c3ccc(Cl)cc3)n2-c2ccccc2)c2cccnc12` was tested, and the growth was 24.2%. With `Fc1ccc(-c2cc3nc(C(Cl)Cl)nc(-c4ccco4)n3n2)cc1` the growth was 74.3%. In the case of `COc1cc(-c2nc(SCCC(C)C)nc(NNC(=O)c3ccncc3)c2C#N)cc(OC)c1OC`, the growth is reported as 2.47% (active). Molecule `c1cn2c(ccc3nc(-c4cn[nH]c4)c4c(c32)CCCC4)n1` has a growth of 45.3%. Molecule `C#CCOc1ccc(/C=N\Nc2nc(-c3ccc(C)cc3)cs2)cc1OC` has a growth of 92.3%. Work on `COc1cc2nc(Cl)nc(Nc3cccc(C4=Nc5c(N)nc(N)nc5NC(c5ccc(Cl)cc5)C4)c3)c2cc1OC` (stereo not given) yielded a growth of 87.9%. `NS(=O)(=O)c1ccc(Nc2cc(-c3ccccc3)nc(SCC(=O)c3ccccc3)n2)cc1` gave a growth of 97.4%. For `O=C(CN1CCN(c2cc(=O)n(-c3ccccc3)c3ccccc23)CC1)Nc1ccc(F)cc1`, the growth was 60.1%. For `COc1ccc(OC)c(-c2nc(SCC(=O)c3ccc(Br)cc3)nc(Nc3ccc(S(N)(=O)=O)cc3)c2C#N)c1`, the growth was 54.7%. With `CCO/C=N/C1=C(C#N)C(c2ccc(F)cc2)c2sc3c(C)cccc3c2O1` (stereo not given) the growth was 18.7%. `COc1cc(-c2nn(C(C)(C)C)cc2-c2ccnc(NCCCNS(=O)(=O)c3ccc(Cl)cc3)n2)ccc1Cl` showed a growth of 50.8%. In the case of `COc1cc2oc(-c3cccc(NC(=O)c4cc(N)ccc4Cl)c3)cc(=O)c2c(OC)c1OC`, the growth is reported as 99.5%. With `Cc1cccc2c3c(sc12)C(c1ccc(F)cc1)C(C#N)=C(/N=C/c1ccc(Cl)cc1)O3` (stereo not given) the growth was 22.5%. Work on `CNC(=O)c1c(NC(=O)c2cccc(C(F)(F)F)c2F)sc2c1CCC(=O)C2` yielded a growth of 10.5%. `COc1ccc(-c2nc3cccc(O)c3c(=O)n2Cc2ccccc2)cc1COc1ccc(NC(C)=O)cc1` gave a growth of 41.6% [3 µM]. Work on `O=C(c1ccc(Cl)cc1)C1[C@H](c2ccc(Cl)cc2)[C@@H](c2ccccc2)NC12C(=O)Nc1ccccc12` (stereo not given in full) yielded a growth of 44.9%. Molecule `CN(C)CCCOc1ccc2c(c1)CN(C(=O)c1cc(C(=O)N3Cc4cccc(F)c4C3)ccc1O)C2` has a growth of 113%. `Cc1ccc2sc3c(c2c1)OC(N)=C(C#N)C3c1cccc(F)c1` (stereo not given) was tested, and the growth was 18.8%. Work on `NC(=O)c1cccc(C#CCNC[C@H]2C[C@@H](n3ccc4c(Cl)ncnc43)[C@H](O)[C@@H]2O)c1` yielded a growth of 101%.
